Experiment [1] concerns Wnt5a (protein binding on small-molecule microarray). Put plainly: Wnt5a binders on small-molecule microarray, primary screen, biophysical, 635/667 nm fluorescence (AID 1142).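 Further: fluorescence read at 667 nm with signal to noise per printed feature.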 To be noted: 635 nm fluorescence, higher = more signal.
Experiment [2] can be described thus: cell viability in Huh7 cells, primary screen, cytotoxicity control for HCV replication inhibitor project, CellTiter-Glo luminescence, basal, 48 h (AID 1143).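 Further: Huh7 hepatoma cells carrying a hepatitis C replication reporter with no stimulus; test concentration not given here.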 To be noted: Huh7 HCV replicon, higher = more signal, called active from +8 up or from −8 down.
The nature of experiment [3]: P. aeruginosa biofilm formation inhibitors, primary screen, PAO1 strain, BacTiter-Glo luminescence, LB-PBS (AID 1144). To be noted: 12 h, higher = more signal.
A short description of experiment [4]: CREB reporter modulators without forskolin, primary screen, cell-based, PC12, CRE-LacZ reporter, unstimulated (AID 1145). As to conditions: no forskolin, luminescence, 4.5 h, higher = more signal, called active from +8 up or from −8 down.
A short description of experiment [5]: CREB reporter modulators under forskolin, primary screen, cell-based, PC12, CRE-LacZ reporter, forskolin-stimulated (AID 1146).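 Further: PC12 cells with 6xCRE LacZ reporter stimulated by forskolin 10 µM; beta-galactosidase reporter signal reflecting CREB driven transcription.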 As to conditions: luminescence, 4.5 h, higher = more signal, called active from +8 up or from −8 down.
In experiment [6] the target is Streptavidin (Streptomyces avidinii) (UniProt P22629). Put plainly: streptavidin binders on small-molecule microarray, primary screen, artefact control for SMM compound annotation, biophysical, 635/667 nm fluorescence (AID 1147).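 Further: signal reflects streptavidin binding to arrayed compounds as a control protein.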 As to conditions: streptavidin binding, higher = more signal.
Streptavidin (Streptomyces avidinii), sequence (P22629 whole entry, looked up): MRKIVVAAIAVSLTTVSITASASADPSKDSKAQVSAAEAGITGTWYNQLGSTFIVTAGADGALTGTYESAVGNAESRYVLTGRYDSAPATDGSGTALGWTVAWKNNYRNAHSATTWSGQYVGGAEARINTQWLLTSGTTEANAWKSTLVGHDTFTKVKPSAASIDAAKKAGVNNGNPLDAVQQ
Experiment [7] can be described thus: small-molecule binders of probe aInhba, primary screen, biochemical, small-molecule microarray, 635/667 nm fluorescence (AID 1148).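 Further: score merges 667nm spot fluorescence with signal-to-noise for antibody binding to printed compounds.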 As to conditions: higher = more signal.
Experiment [8] addresses Torsin-1A (Homo sapiens) (UniProt O14656). Put plainly: torsin A binders from cell lysate, primary screen, small-molecule microarray, wild-type, 635/667 nm (AID 1149). As to conditions: COS7 hTOR1A-WT lysate, 635 nm fluorescence, higher = more signal.
For experiment [9] the target is unchanged. Kind of experiment: small-molecule binders of mutant TOR1A in lysate, primary screen, cell lysate, small-molecule microarray, COS7 lysate, 635/667 nm fluorescence (AID 1150).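 Further: score pools 667 nm emission and signal to noise measuring lysate protein binding.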 As to conditions: COS7 hTOR1A mutant lysate, 635 nm fluorescence, higher = more signal.
In experiment [10] the test system is Sonic hedgehog protein (Shh). Kind of experiment: small-molecule binders of Shh protein, primary screen, biochemical, small-molecule microarray, 635/667 nm fluorescence (AID 1151).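 Further: Shh protein binding to compounds spotted on small-molecule microarray slides; score combines spot fluorescence intensity with signal-to-noise across triplicate slides.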 To be noted: small-molecule microarray binding, 635 nm fluorescence; higher = more signal.
Experiment [11] in a line: E. coli DRC41 culture turbidity changes, primary screen, E. coli filamentation inducer project, strain DRC41, OD650, 48 h (AID 1152).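 Further: E. coli MC1000 strain DRC41 lacking acrAB efflux pump and sulA.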 To be noted: E. coli DRC41 (acrAB sulA), higher = more signal, called active from +8 up or from −8 down.
Experiment [12] is described as follows: small-molecule binders of probe aLefty1, primary screen, biochemical, small-molecule microarray, 635/667 nm fluorescence (AID 1153).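 Further: score merges spot fluorescence with signal-to-noise ratio from the scanned slide images.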 To be noted: higher = more signal.
Experiment [13] in a line: PSAC antagonists in infected red cells, primary screen, cell-based, P. falciparum Indochina, OD700, 1 h (AID 1154). As to conditions: P. falciparum Indochina infected RBC osmotic lysis, higher = more signal, called active from +8 up or from −8 down.
A short description of experiment [14]: PSAC antagonists in infected red cells, primary screen, cell-based, P. falciparum Indochina, OD700, 2 h (AID 1155).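 Further: lysis reports solute entry through the parasite surface anion channel PSAC; channel blockers reduce lysis of infected cells.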 As to conditions: P. falciparum Indochina infected erythrocytes, osmotic lysis OD700; higher = more signal, called active from +8 up or from −8 down.
The nature of experiment [15]: osmotic lysis modulators in infected erythrocytes, primary screen, PSAC antagonist project, cell-based, P. falciparum Indochina, OD700, 3 h (AID 1156). To be noted: higher = more signal, called active from +8 up or from −8 down.
Experiment [16] is described as follows: PSAC antagonists in infected red cells, primary screen, cell-based, P. falciparum Indochina, OD700, 18 h (AID 1157). As to conditions: P. falciparum Indochina infected erythrocytes, osmotic lysis OD700, 18 h; higher = more signal, called active from +8 up or from −8 down.
A short description of experiment [17]: modulators of S6 phosphorylation in cells, primary screen, cell-based, A549, cytoblot, luminescence, serum-stimulated (AID 1158).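 Further: serum-stimulated A549 lung adenocarcinoma cells; signal is phosphorylated S6 detected by cytoblot immunostaining with HRP secondary.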 As to conditions: A549 phospho-S6 cytoblot, 5 h, higher = more signal.
For experiment [18], the target named is NADPH oxidase 2 (Homo sapiens) (UniProt P04839). Put plainly: NOX2-dependent H2O2 signal modulators, primary screen, NOX inhibitor project, cell-based, HEK293-NOX2, PMA-stimulated, Amplex Red fluorescence (AID 1159). Further: test concentration not given here. To be noted: 45 min, higher = more signal, called active from +8 up or from −8 down.
NADPH oxidase 2 (Homo sapiens), sequence (P04839 whole entry, looked up): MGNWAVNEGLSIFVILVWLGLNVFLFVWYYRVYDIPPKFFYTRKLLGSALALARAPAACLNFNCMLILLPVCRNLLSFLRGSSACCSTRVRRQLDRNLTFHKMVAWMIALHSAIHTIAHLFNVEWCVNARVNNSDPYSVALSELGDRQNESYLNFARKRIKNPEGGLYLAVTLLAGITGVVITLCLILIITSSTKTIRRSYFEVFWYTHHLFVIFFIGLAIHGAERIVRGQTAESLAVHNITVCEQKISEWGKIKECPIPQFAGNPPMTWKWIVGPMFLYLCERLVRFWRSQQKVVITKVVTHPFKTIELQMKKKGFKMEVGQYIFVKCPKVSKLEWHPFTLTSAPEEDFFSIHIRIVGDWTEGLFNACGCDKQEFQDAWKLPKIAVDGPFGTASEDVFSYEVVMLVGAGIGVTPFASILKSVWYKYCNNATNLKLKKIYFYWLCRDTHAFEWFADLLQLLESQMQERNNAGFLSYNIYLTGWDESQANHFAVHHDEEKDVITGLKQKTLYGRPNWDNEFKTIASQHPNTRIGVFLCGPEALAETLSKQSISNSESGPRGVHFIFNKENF
Experiment [19] has as its target NADPH oxidase 4 (Homo sapiens) (UniProt Q9NPH5). Put plainly: NOX4-dependent H2O2 signal modulators, primary screen, NOX inhibitor project, cell-based, HEK293-NOX4, tetracycline-induced, Amplex Red fluorescence (AID 1160). To be noted: 45 min, higher = more signal, called active from +8 up or from −8 down.
Experiment [20] deals with NADPH oxidase 5 (Homo sapiens) (UniProt Q96PH1). Put plainly: NOX5-dependent H2O2 signal modulators, primary screen, NOX inhibitor project, cell-based, HEK293-NOX5, Amplex Red fluorescence (AID 1161). As to conditions: HEK293-NOX5, ionomycin, 45 min, higher = more signal.
NADPH oxidase 5 (Homo sapiens), sequence (Q96PH1 whole entry, looked up): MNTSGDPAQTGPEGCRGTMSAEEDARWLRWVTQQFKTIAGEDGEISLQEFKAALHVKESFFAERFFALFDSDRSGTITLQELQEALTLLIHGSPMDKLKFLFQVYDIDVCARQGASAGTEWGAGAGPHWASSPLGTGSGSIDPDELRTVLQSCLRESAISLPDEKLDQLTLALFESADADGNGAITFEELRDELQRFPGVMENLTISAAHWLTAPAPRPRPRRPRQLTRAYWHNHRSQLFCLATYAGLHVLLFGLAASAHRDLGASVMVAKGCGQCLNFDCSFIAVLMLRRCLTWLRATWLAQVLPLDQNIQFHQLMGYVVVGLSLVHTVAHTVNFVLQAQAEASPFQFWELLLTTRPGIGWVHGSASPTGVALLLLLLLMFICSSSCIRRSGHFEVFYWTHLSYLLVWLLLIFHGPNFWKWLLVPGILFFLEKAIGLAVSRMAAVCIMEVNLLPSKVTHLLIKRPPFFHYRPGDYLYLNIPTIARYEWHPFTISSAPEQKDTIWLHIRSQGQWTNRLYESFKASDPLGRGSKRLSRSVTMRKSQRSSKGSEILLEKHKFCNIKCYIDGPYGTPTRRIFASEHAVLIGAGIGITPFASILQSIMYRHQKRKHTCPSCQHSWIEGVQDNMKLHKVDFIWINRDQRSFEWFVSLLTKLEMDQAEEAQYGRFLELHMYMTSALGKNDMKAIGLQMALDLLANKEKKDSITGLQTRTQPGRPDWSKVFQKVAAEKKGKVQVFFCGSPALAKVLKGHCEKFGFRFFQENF

Active and inactive are the calls of the source. Unless noted, how the calls were made is not given here.

NADPH oxidase 4 (Homo sapiens), sequence (Q9NPH5 whole entry, looked up): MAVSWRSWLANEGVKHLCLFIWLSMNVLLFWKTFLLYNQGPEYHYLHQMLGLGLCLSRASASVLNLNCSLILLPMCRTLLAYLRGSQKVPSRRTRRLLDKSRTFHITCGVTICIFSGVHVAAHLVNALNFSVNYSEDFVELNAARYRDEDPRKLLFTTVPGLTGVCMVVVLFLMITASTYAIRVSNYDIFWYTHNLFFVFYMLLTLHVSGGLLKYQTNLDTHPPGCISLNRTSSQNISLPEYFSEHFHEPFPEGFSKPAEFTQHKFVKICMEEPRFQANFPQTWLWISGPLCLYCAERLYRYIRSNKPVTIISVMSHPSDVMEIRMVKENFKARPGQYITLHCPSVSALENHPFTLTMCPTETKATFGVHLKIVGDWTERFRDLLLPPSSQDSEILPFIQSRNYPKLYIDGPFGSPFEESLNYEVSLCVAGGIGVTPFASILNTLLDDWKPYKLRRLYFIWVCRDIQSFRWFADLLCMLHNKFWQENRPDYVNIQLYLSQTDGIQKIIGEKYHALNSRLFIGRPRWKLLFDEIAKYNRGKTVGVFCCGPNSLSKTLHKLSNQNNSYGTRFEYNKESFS
Torsin-1A (Homo sapiens), sequence (O14656 whole entry, looked up): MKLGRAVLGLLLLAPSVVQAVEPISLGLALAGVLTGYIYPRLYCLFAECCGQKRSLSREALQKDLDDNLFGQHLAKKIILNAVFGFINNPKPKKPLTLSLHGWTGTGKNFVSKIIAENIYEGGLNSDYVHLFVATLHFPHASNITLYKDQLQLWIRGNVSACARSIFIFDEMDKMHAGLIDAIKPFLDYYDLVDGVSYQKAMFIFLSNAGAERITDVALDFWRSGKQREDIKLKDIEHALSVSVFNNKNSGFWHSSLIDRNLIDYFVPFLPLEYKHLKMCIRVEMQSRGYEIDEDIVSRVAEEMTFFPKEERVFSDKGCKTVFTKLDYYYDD

With `CCCNC(=O)OC[C@H]1O[C@H](CCON=C2[C@H]3CCn4c(=O)n(-c5ccccc5)c(=O)n4[C@H]3[C@H](O)[C@@H]3O[C@H]23)C=C[C@@H]1Oc1ccc(OC)cc1`, the composite z-score in experiment [1] is 0.14; in [6] it was -0.28; in experiment [7] it was 0.0294; in the experiment with Torsin-1A (Homo sapiens) [8] it was 0.0932; in the experiment with Torsin-1A (Homo sapiens) [9], 0.565; in experiment [10], 0.572. The molecule further came in with a composite z-score in [12] of 0.198. Also, the z-score in experiment [2] was -0.0238 (inactive); in experiment [3] it was 1.01 (inactive); in experiment [4] it was 0.899 (inactive); in [5] it was 0.301 (inactive); in experiment [11] it was 0.653 (inactive); in experiment [13] it was 1.69 (inactive). Moreover, the z-score in experiment [14] was -0.0218 (inactive); in experiment [15], 0.378 (inactive); in experiment [16] it was 0.268 (inactive); in [17], -0.254; in [18], -1.58 (inactive); in [19], -0.373 (inactive). The molecule further yielded a z-score in [20] of -0.987.

Turning to `NC(=O)NCC#Cc1ccc2c(c1)[C@]1(C(=O)N2)[C@H](c2ccc(O)cc2)N2[C@H](c3ccccc3)[C@H](c3ccccc3)OC(=O)[C@H]2[C@@H]1C(=O)N1CCCCCCC1`, the composite z-score in [1] is 0.2; in experiment [6], 0.393; in experiment [7], 1.23; with Torsin-1A (Homo sapiens) [8], -0.067; with Torsin-1A (Homo sapiens) [9], 0.609; in experiment [10] it was 1.06. In addition, in experiment [12], the composite z-score came to 2.04. The z-score in [2] is -0.502 (inactive); in experiment [3], -0.75 (inactive); in experiment [4] it was -0.231 (inactive); in experiment [5], -0.674 (inactive); in [11] it was -0.403 (inactive); in [13], 0.578 (inactive). For the same molecule, the z-score in experiment [14] was -0.175 (inactive); in experiment [15] it was 0.35 (inactive); in experiment [16], 0.197 (inactive); in experiment [17], 0.0459; in experiment [18], 1.71 (inactive); in experiment [19], 0.802 (inactive). The same molecule had a z-score in experiment [20] of 1.2.

As for `CC(C)=CCCC(C)=CCON=C1[C@H]2CCn3c(=O)n(C)c(=O)n3[C@H]2[C@H](O)[C@@H]2O[C@H]12`, the composite z-score in [1] is 0.287; in experiment [6], 0.203; in [7] it was -0.12; in the experiment with Torsin-1A (Homo sapiens) [8] it was 1.15; with Torsin-1A (Homo sapiens) [9], 0.898; in experiment [10], 1.98. The composite z-score in experiment [12] is -0.115. Besides, the z-score was 0.583 (inactive) in experiment [2]; 1.13 (inactive) in experiment [3]; 0.519 (inactive) in [4]; -0.0697 (inactive) in experiment [5]; 0.459 (inactive) in experiment [11]; 0.306 (inactive) in experiment [13]. In addition, the z-score in experiment [14] was 0.197 (inactive); in experiment [15], 0.0128 (inactive); in experiment [16] it was 0.0078 (inactive); in experiment [17] it was -0.48; in [18], -2.6 (inactive); in [19], 0.0699 (inactive). The molecule further displayed a z-score in experiment [20] of 0.43.

Take `O=C1C2=CC[C@H]3C(=O)N(Cc4ccc5c(c4)OCO5)C(=O)[C@H]3[C@H]2[C@H](O)[C@@H]2O[C@H]12`: the composite z-score in experiment [1] is -0.0194; in experiment [6] it was 0.57; in experiment [7] it was -0.0933; with Torsin-1A (Homo sapiens) [8], 0.475; with Torsin-1A (Homo sapiens) [9], 0.677; in experiment [10], 0.495. In experiment [12], this molecule registered a composite z-score of -0.0464. Moreover, the z-score in [2] is 0.279 (inactive); in [3], -0.0992 (inactive); in experiment [4], -0.385 (inactive); in experiment [5], -0.454 (inactive); in experiment [11], 0.0561 (inactive); in experiment [13] it was -1 (inactive). Moreover, the z-score in experiment [14] is -0.507 (inactive); in experiment [15], -0.906 (inactive); in [16] it was 0.0094 (inactive); in [17] it was 0.116; in experiment [18], -0.382 (inactive); in [19] it was -0.111 (inactive). The z-score in experiment [20] came out at 0.104.

For `CO[C@@H]1COC(=O)CCC[C@@H](C)[C@H](OC)COC(=O)CCC[C@H]1C`, the composite z-score in experiment [1] was -0.0665; in [6] it was 0.0601; in experiment [7] it was -0.0405; in the experiment with Torsin-1A (Homo sapiens) [8], 0.978; with Torsin-1A (Homo sapiens) [9] it was 0.662; in [10] it was 0.533. This molecule also yielded a composite z-score in experiment [12] of -0.0933. Moreover, the z-score in [2] is -0.459 (inactive); in [3], -0.276 (inactive); in [4], -0.152 (inactive); in experiment [5] it was 0.273 (inactive); in [11] it was -0.665 (inactive); in experiment [13], 0.553 (inactive). The z-score in experiment [14] is 0.637 (inactive); in [15], 0.719 (inactive); in experiment [16], 0.49 (inactive); in experiment [17] it was -0.918; in experiment [18], 0.545 (inactive); in [19] it was 0.567 (inactive). The molecule further gave a z-score in experiment [20] of 0.031.

The record behind these values is PubChem BioAssay.
